From PubChem
In the library only some 2.9% were active in any assay of this set; here they are far more common.
pPAFAH FP inh: inhibitors of human plasma PAF acetylhydrolase (pPAFAH); Q13093; recombinant pPAFAH, FP-rhodamine probe fluorescence polarization; inhibition, % at 3.39 µM; 1.5% of 330,000 active;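 active means inhibition above the mean inhibition across the screen plus 3 SD, cut at about 25% in these data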;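 further: inhibitors block binding of the rhodamine activity-based probe so polarization drops; 0% = enzyme with DMSO and 100% = wells lacking pPAFAH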
PAFAH1B3 inh: blocks human PAF acetylhydrolase 1B catalytic subunit 3 | Q15102 | recombinant PAFAH1B3, FP-rhodamine probe, fluorescence polarization | inhibition, % at 3.39 µM | 0.28% of 340,000 active | AID 492972;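 active means inhibition above the screen-wide average of all tested compounds plus 3 SD, cut at about 25% in these data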;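 further: 0% = enzyme with DMSO only and 100% = wells lacking PAFAH1B3 protein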
LYPLA1 counter: blocks human lysophospholipase 1, a PME1 counter-screen; O75608; recombinant LYPLA1, FP-Rh probe fluorescence polarization; inhibition, % at 5.9 µM; 0.16% of 320,000 active; AID 2174;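 active means inhibition above the mean of all tested compounds plus 3 SD, set per campaign, cut at about 14% in these data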;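 further: inhibitors block serine hydrolase probe labeling of LYPLA1 so polarization falls; 0% = enzyme with DMSO and 100% = wells lacking LYPLA1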
Target sequence (O75608 whole entry, looked up): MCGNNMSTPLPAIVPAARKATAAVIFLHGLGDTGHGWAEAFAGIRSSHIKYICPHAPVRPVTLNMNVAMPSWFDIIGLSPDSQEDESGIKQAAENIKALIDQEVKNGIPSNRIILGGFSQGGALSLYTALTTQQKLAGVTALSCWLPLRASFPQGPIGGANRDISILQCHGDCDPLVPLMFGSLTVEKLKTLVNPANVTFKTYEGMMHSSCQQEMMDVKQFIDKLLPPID
PAFAH2 inh: inhibitors of human PAFAH2. Q99487. recombinant PAFAH2, FP-rhodamine activity probe, fluorescence polarization. inhibition, % at 3.39 µM. 0.99% of 340,000 active;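 active means inhibition above the mean over all tested compounds plus 3 SD, cut at about 30% in these data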;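 further: inhibitors block probe labeling of enzyme so polarization drops; 0% = enzyme with DMSO and 100% = wells lacking PAFAH2 protein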
LYPLA2 inh: counter-screen for PME1 inhibitors: inhibitors of human LYPLA2. O95372. AID 2177. recombinant LYPLA2, FP-Rh probe fluorescence polarization. inhibition, % at 5.9 µM. 0.38% of 320,000 active;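 active means inhibition above the screen-wide mean plus 3 SD, limit set per campaign, cut at about 26% in these data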;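 further: 0% = LYPLA2 with DMSO and 100% = wells lacking LYPLA2 enzyme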
PAFAH1B2 inh: blocks human PAF acetylhydrolase 1b catalytic subunit 2 | P68402 | recombinant PAFAH1B2, FP-rhodamine activity probe, fluorescence polarization | inhibition, % at 3.39 µM | 1.2% of 340,000 active | AID 492953;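 active means inhibition above the mean of all tested compounds plus 3 SD, cut at about 24% in these data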;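 further: 0% = enzyme with DMSO and 100% = wells lacking PAFAH1B2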
Target sequence (P68402 whole entry, looked up): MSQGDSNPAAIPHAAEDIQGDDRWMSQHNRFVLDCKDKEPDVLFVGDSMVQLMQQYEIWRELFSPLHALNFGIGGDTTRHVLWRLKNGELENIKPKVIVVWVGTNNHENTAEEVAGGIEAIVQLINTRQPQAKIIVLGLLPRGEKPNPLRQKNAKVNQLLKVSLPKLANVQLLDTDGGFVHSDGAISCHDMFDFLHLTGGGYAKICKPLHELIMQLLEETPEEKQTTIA
* = called active by the depositor; · = no result given.

SMILES | pPAFAH FP inh | PAFAH1B3 inh | LYPLA1 counter | PAFAH2 inh | LYPLA2 inh | PAFAH1B2 inh
CCN(C[C@H]1N[C@@](CC)(C(=O)OC)[C@H]2C(=O)N(Cc3ccccc3)C(=O)[C@@H]12)C(=O)c1ccc(C)cc1 | 3 | 9 | · | 1 | · | 10
COC(=O)C(NC(=O)c1ccccc1Cl)(Nc1ncc(S(=O)(=O)c2ccc([N+](=O)[O-])cc2)s1)C(F)(F)F (stereo unspecified) | 2 | 6 | -5 | 2 | -1 | 26*
Cn1cc(CN2CCN(CC(C)(C)C)C(CCO)C2)c2ccccc21 (stereo unspecified) | 5 | 4 | 3 | 4 | 4 | 6
Brc1ccc(CSc2nnc(-c3ccco3)o2)cc1 | 4 | 1 | -6 | -5 | 2 | 27*
O=C1NC(=NCc2ccccc2)S/C1=C/c1ccc(O)cc1 | 29* | 7 | -4 | 19 | -4 | 5
N#Cc1c(SCC(=O)Nc2ccc(C(F)(F)F)cc2)sc2c(O)cc(=O)[nH]c12 | 25* | 9 | -21 | -8 | -20 | 10
O=C(CSc1ncn[nH]1)NCCc1ccc(Cl)cc1 | 2 | 8 | -1 | 11 | 3 | 31*
COC(=O)CCC/C=C1/SCC(NC(=O)c2ccccc2)C1=O (stereo unspecified) | 26* | -5 | -8 | -8 | -7 | 1
C=CCNC(=O)CSc1ccc(Cl)cc1 | 3 | 0 | 2 | -7 | 0 | 29*
CCCCN1CC(=O)N2[C@H]3c4ccc(OC)cc4OC[C@@H]3[C@H](C(=O)OCC)[C@]2(C)C1=O | 0 | 4 | 0 | -6 | 4 | -3
O=C(OCC(=O)C12CC3CC(CC(C3)C1)C2)c1cccnc1 | 2 | 1 | -1 | 6 | 5 | 9
O=C(COC(=O)[C@@H]1CCCN1S(=O)(=O)c1ccc(Cl)cc1)NC1CCS(=O)(=O)C1 (stereo partly specified) | -2 | 4 | 2 | 7 | 2 | 0
COC(=O)C1CCN(C(=O)c2cc3ccccc3oc2=O)CC1 | -1 | 1 | 0 | 0 | 4 | 4
Cc1ccc(-c2nc(CN3CCN(c4cnccn4)CC3)c(C)o2)o1 | -1 | 12 | 5 | 3 | 0 | 2
Cc1ccc(NC(=S)Nc2nc(CC(=O)Nc3ccccc3)cs2)cc1 | -6 | -14 | -18 | -17 | -29 | 0
O=S(=O)(Nc1cccc(S(=O)(=O)N2CCCC2)c1)c1ccc(F)cc1 | · | 9 | · | 9 | · | 0
Cc1ccc(F)cc1NC(=O)C1CCCN(c2ncccn2)C1 (stereo unspecified) | 2 | 5 | 0 | -2 | 6 | -2
CCCc1ccc(Oc2cc(Cl)nc(N)n2)cc1 | 26* | 10 | -5 | 11 | 5 | 6
COc1cc(/C=N/N(c2ccccc2)c2ccccc2)ccc1O | 27* | 12 | -1 | -1 | -2 | 6
N#CCSc1nc(Nc2ccc3c(c2)OCO3)c2ccccc2n1 | 26* | 9 | -12 | 6 | -12 | 8
O=C(NCc1ccccn1)c1cc2ccccn2n1 | -4 | 2 | -5 | 0 | 0 | 0
COc1ccc(Cl)cc1S(=O)(=O)N1CCN(C(=O)c2cc(OC)c(OC)c(OC)c2)CC1 | · | 3 | · | 0 | · | -1
O=C(CO/N=C/c1ccc(OC(F)F)cc1)NCc1cccs1 | 4 | 1 | -1 | -3 | 1 | -2
O=C(C1CCCCC1)N1CCN(S(=O)(=O)c2ccc(Cl)cc2)CC1 | 4 | 2 | 3 | -4 | 5 | 27*
CCOc1ccc(S(=O)(=O)NCCC(=O)NCCCSc2ccccc2)cc1 | 9 | -1 | -1 | 8 | -5 | 2
SMILES | pPAFAH FP inh | PAFAH1B3 inh | LYPLA1 counter | PAFAH2 inh | LYPLA2 inh | PAFAH1B2 inh
O=C(c1ccc(-c2ccccc2)cc1)N1CCN(c2ccccc2)CC1 | 8 | 6 | 0 | -38 | 22 | 2
COC(=O)c1c(C(=O)OC)c2cc(C)ccn2c1Cl | 2 | -2 | 0 | -6 | 2 | -4
Cc1onc(-c2ccccc2)c1C(=O)Nc1sc2c(c1C#N)CCC2 | 27* | 9 | -2 | 17 | 0 | 1
COC/C=C/C1=CC2=CC(=O)C(C)(OC(=O)c3cnc4ccccc4n3)C(=O)C2=CN1Cc1ccccc1 (stereo unspecified) | 18 | 11 | 2 | 12 | 10 | -1
O=C1NC(CCc2ccccc2)C(=O)N1CCOc1cccc(Br)c1 (stereo unspecified) | 13 | 2 | 6 | 1 | 14 | 26*
O=C(O)C1(c2ccccc2)CCN(S(=O)(=O)c2ccc(F)c(F)c2)CC1 | -2 | 5 | -2 | -10 | -4 | 27*
CN(Cc1ccccc1)C(=O)CN1C(=O)c2ccccc2S1(=O)=O | 0 | 4 | 0 | -2 | 6 | -1
Cc1ccccc1NS(=O)(=O)c1ccc(C2CNC(=O)C2)cc1 (stereo unspecified) | 33* | 4 | 3 | -1 | 3 | 4
CCN(c1ccc(NC(=O)COC(=O)/C=C/c2ccco2)cc1)C(C)C | 10 | 15 | · | 23 | · | 6
Nc1nc(-c2ccc(F)cc2)cs1 | -2 | -2 | -1 | -11 | 2 | 55*
Cc1ccc(S(=O)(=O)N2[C@@H](c3ccc(Cl)cc3)C(C(=O)O)=CC[C@H]2c2ccc(Cl)c(Cl)c2)cc1 | 10 | -2 | -12 | 7 | -17 | 90*
Cc1ccc(SCC(=O)O/N=C(\N)c2cccc([N+](=O)[O-])c2)cc1 | 13 | 3 | -2 | 2 | 1 | 36*
N#CCC(=O)Nc1ccc(C(=O)NCCC(c2ccccc2)c2ccccc2)cc1 | 34* | -9 | -20 | -13 | -17 | -7
CCNC(=S)Nc1ccc(NC(=O)c2ccccc2O)cc1 | 3 | 6 | 1 | 2 | 3 | 5
CCCn1c(=O)c(-c2nc3ccccc3[nH]2)c(O)c2ccccc21 | 5 | 5 | 1 | 7 | 3 | 2
CCN=C(NCC)SC1CC(=O)N(CCc2ccccc2)C1=O (stereo unspecified) | 2 | · | 1 | · | -1 | ·
O=C1OC(C(=O)Nc2ccccc2)Cc2ccccc21 (stereo unspecified) | 25* | 6 | -1 | 49* | -1 | 2
CC(OC(=O)c1cc(Br)ccc1O)C(=O)Nc1ccc(S(=O)(=O)N2CCCC2)cc1 (stereo unspecified) | 26* | -3 | -21 | -4 | -47 | -2
CC(C)(C)c1ccc(/C=C/C(=O)N2CCN(c3ncccn3)CC2)cc1 | 32* | 12 | -4 | 4 | 0 | 6
COc1ccc(NC(=O)COC(=O)C2=COCCO2)cc1OC | 3 | -2 | 3 | 8 | 10 | 2
O=C(Nc1ccc(N2CCN(C(=O)c3ccco3)CC2)cc1)c1cccnc1Cl | -1 | 7 | -1 | -2 | 16 | -2
